# Measurements reported in PubChem BioAssay (NCI).
# Compounds without any hit were thinned out: in the full panel of roughly 83,000, 20% have a hit.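 Single-concentration screen, 48 h exposure, 96-well plates. Endpoint: percent growth. Below 10 = active.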 Values without a mark were called inactive. Activity calls are given as the source filed them.
# Assays:
# Test in all cases: NCI-60 one-dose screen, 48 h (100 = growth as untreated, 0 = no growth, -100 = all killed)
# Conditions in all cases: 10 µM unless noted
# HCT-15 colon = tested on: HCT-15 colon
# HT29 colon = tested on: HT29 colon
# SNB-75 CNS = tested on: SNB-75 CNS
# SNB-19 CNS = tested on: SNB-19 CNS
# U251 CNS = tested on: U251 CNS
# PC-3 prostate = tested on: PC-3 prostate
# SK-MEL-5 melanoma = tested on: SK-MEL-5 melanoma
# UACC-62 melanoma = tested on: UACC-62 melanoma
# LOX IMVI melanoma = tested on: LOX IMVI melanoma
# SK-MEL-28 melanoma = tested on: SK-MEL-28 melanoma
# SK-MEL-2 melanoma = tested on: SK-MEL-2 melanoma
# EKVX NSCLC = tested on: EKVX NSCLC
# SN12C renal = tested on: SN12C renal
# UO-31 renal = tested on: UO-31 renal
# CAKI-1 renal = tested on: CAKI-1 renal
# A498 renal = tested on: A498 renal
# MOLT-4 leukemia = tested on: MOLT-4 leukemia
# TK-10 renal = tested on: TK-10 renal
# ACHN renal = tested on: ACHN renal
# CCRF-CEM leukemia = tested on: CCRF-CEM leukemia
Structure (SMILES),growth (HCT-15 colon),growth (HT29 colon),growth (SNB-75 CNS),growth (SNB-19 CNS),growth (U251 CNS),growth (PC-3 prostate),growth (SK-MEL-5 melanoma),growth (UACC-62 melanoma),growth (LOX IMVI melanoma),growth (SK-MEL-28 melanoma),growth (SK-MEL-2 melanoma),growth (EKVX NSCLC),growth (SN12C renal),growth (UO-31 renal),growth (CAKI-1 renal),growth (A498 renal),growth (MOLT-4 leukemia),growth (TK-10 renal),growth (ACHN renal),growth (CCRF-CEM leukemia)
COC(=O)C(Br)(C(=O)OC)C(Br)C(Br)C(Br)c1ccccc1 (stereo not given),-37.8% (active),32.3%,92.4%,98.6%,81.5%,93.3%,98.4%,60.2%,9.1% (active),108%,83.6%,105%,96.7%,-8.98% (active),-69.6% (active),101%,50.1%,,,
O=C(Nc1ccncc1)C(=O)c1cn(S(=O)(=O)c2cccc(Cl)c2F)c2ccccc12,50%,50%,80.7%,82.7%,73.6%,75.8%,57.5%,57%,51.3%,95.1%,60.6%,59.2%,,56.9%,68.3%,72%,60.2%,112%,101%,66.4%
CCSCC1CC(O)(c2ccccc2)C(c2ccccc2)C(c2ccc(F)cc2)O1 (stereo not given),3.78% (active),-18.7% (active),-14% (active),8.78% (active),-11.8% (active),-21.1% (active),-84.2% (active),-44.4% (active),-64.5% (active),-39.4% (active),-0.854% (active),0.894% (active),-22.9% (active),-0.34% (active),-13.5% (active),,-48.2% (active),,-14.3% (active),2.04% (active)
Nc1cc(C(=O)O)cc(C(=O)O)c1,111%,97.2%,99.2%,111%,108%,96.8%,108%,104%,115%,115%,89.6%,105%,96.3%,84.8%,104%,98%,90.1%,,109%,
c1cn2cc(-c3ccc4ncn(C5CCCCC5)c4c3)nc(-c3ccc4c(c3)ncn4C3CCCCC3)c2n1,-11.5% (active),-26.2% (active),-89.6% (active),6.63% (active),-83.3% (active),-64.1% (active),-89.4% (active),-47.7% (active),-87.4% (active),-19.8% (active),-65.6% (active),-13.1% (active),,-85.4% (active),17.2%,-88.1% (active),-30.5% (active),-59.3% (active),-58.8% (active),4.28% (active)
CC(C)(C)c1nn(-c2ccccc2)c2c1C(=O)CSC(c1ccccc1Cl)N2 (stereo not given),25.1%,18.5%,-1.74% (active),39.8%,33.2%,15.5%,11.6%,38.7%,35.5%,47.3%,45.5%,30.8%,53.8%,,10%,56.9%,20.9%,77.5%,53.7%,11.4%
COc1ccc(C2c3cccn3-c3ccccc3N2C(C)=O)cc1 (stereo not given),87.7%,115%,77.4%,100%,106%,78.4%,96.1%,86.3%,96.1%,108%,117%,,99.8%,70.6%,84.2%,86%,1.08% (active),103%,99%,88.3%
CC1=CC(=O)OC1C/C=C(\C)CCC1[C@@]2(C)CCC[C@@](C)(C(=O)O)C2CC[C@@]1(C)O (stereo not given in full),14.1%,86.8%,74%,53.3%,35.4%,59.1%,-23.8% (active),15.4%,97.3%,26.7%,16.5%,38.8%,,32.2%,32.9%,52.7%,114%,53.6%,26.1%,70.2%
O=c1c2cc(Cl)ccc2oc2ccc(OCCCCCN3CCCCCC3)cc12,30%,5.64% (active),92.3%,91.5%,69.2%,83.2%,62.9%,85.4%,73.2%,107%,96.5%,89.6%,,,94.6%,68.9%,48.5%,89.2%,110%,60.5%
COc1cnc2c(c1)C(=O)c1c-2n(CCCN2CCNCC2)c(=O)c2cc(Cl)ccc12,-89.4% (active),-80.4% (active),39.7%,30.4%,-98.4% (active),-84% (active),45.2%,-45% (active),-84.6% (active),-88.2% (active),43.9%,29%,,-59% (active),33.1%,13.6%,-54.2% (active),47.5%,-100% (active),-69.4% (active)
